A selection: hits, their analogues and other compounds. The true share with any hit is near 2.4%.
POLI inh: qHTS for Inhibitors of Polymerase Iota; 1% of 390,000 active; Pol iota fluorescent replication assay, 10 min; DNA polymerase iota (Homo sapiens), Q9UNA4; Potency, µM (top dose mostly 115 µM), for the others: at the top dose activity, negative = inhibition, hits mostly inhibitors
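Fluorescent replication assay read twice, at 0 min and 10 min after adding 50 nM (final) substrate. Enzyme (10 nM) and compounds were first incubated 15 min at room temperature; enzyme-free buffer wells were negative controls.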
Pol eta inh-1: qHTS for Inhibitors of Polymerase Eta; recombinant Pol eta, fluorescent DNA replication assay; Potency, µM (highest dose often 114 µM), for inactives: top-dose activity change, negative = inhibition, hits mostly inhibitors; 1.2% of 390,000 active; AID 588591, 2011; also: % is scaled to controls: 0 for no effect and ±100 for the full control effect
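Pol eta at 10 nM preincubated with compounds 15 min at room temperature; reaction started with fluorescent substrate (50 nM final) and read kinetically at 0 and 10 min.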
FEN1 inhibitor: qHTS Assay for the Inhibitors of Human Flap endonuclease 1 (FEN1); Recombinant FEN1 flap cleavage, fluorescence, 15 min; 0.35% of 390,000 active; Potency, µM (top dose mostly 114 µM), without a hit: top-dose activity change, negative = inhibition, most hits filed as inhibitors; P39748; also: % is scaled to controls: 0 for no effect and ±100 for the full control effect; nearly all actives have a fitted effect of over 65% in size
Target sequence (P39748 whole entry, looked up): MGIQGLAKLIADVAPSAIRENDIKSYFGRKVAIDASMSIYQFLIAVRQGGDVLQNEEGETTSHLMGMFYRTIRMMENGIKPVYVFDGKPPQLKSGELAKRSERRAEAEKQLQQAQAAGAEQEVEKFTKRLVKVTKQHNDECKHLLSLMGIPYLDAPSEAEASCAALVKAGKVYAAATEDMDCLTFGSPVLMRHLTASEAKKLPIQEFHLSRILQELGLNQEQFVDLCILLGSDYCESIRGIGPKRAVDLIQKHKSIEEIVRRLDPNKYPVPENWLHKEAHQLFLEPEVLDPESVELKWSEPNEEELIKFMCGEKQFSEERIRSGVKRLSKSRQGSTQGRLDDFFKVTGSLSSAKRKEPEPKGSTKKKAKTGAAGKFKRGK
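FEN1 at 10 nM, compound pretreatment for 15 min (room temperature), 50 nM final substrate to initiate; endpoint reads at 0 and 15 min; DMSO-only plates used as vehicle background.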
WRN helicase inh: qHTS for Inhibitors of WRN Helicase. 0.46% of 360,000 active. Potency, µM (series often up to 114 µM), for inactives: at the top dose activity change, negative = inhibition, hits mostly inhibitors. WRN helicase unwinding, fluorescent forked duplex, kinetic; also: % is scaled to controls: 0 for no effect and ±100 for the full control effect; nearly all actives have a fitted effect of over 55% in size
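Enzyme (20 nM final) and test compound sit together 15 min at room temperature before substrate addition. Substrate is a single-forked duplex oligonucleotide (100 nM) labelled with fluorophore and quencher, with 2 mM ATP; helicase unwinding raises red fluorescence, read kinetically.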
Pol kappa inh-1: qHTS for Inhibitors of Polymerase Kappa | 0.53% of 400,000 active | DNA polymerase kappa (Homo sapiens), Q9UBT6 | Potency, µM (top dose mostly 107 µM), for the others: at the top dose activity, negative = inhibition, most hits filed as inhibitors | purified Pol kappa, fluorescent DNA synthesis assay, 10 min; also: % is scaled to controls: 0 for no effect and ±100 for the full control effect
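50 nM final substrate added after 15 min RT preincubation of 10 nM Pol kappa with compound; fluorescence read at 0 and 10 min.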
Pol beta inh: qHTS Assay for Inhibitors of DNA Polymerase Beta; 1.3% of 340,000 active; Potency, µM (top dose mostly 114 µM), for inactives: top-dose activity change, negative = inhibition, actives largely listed as inhibitors; P06746; AID 485314, 2010; Pol beta primer extension/strand displacement, fluorescence kinetic; also: % is scaled to controls: 0 for no effect and ±100 for the full control effect
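Pol beta (10 nM) was preincubated with compound for 15 min at room temperature. The reaction was then started with 50 nM substrate and read immediately and after a further 10 min at room temperature.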
Pol kappa inh-2: qHTS for Inhibitors of Polymerase Kappa: Confirmatory Assay for Cherry-picked Compounds; shares compounds with Pol eta inh-1; purified Pol-kappa, fluorescent strand-displacement substrate; Potency, µM, most hits filed as inhibitors; 76% of 920 active; AID 720501, 2013
Pol eta inh-2: qHTS for Inhibitors of Polymerase Eta: Confirmatory Assay for Cherry-picked Compounds; shares compounds with Pol eta inh-1; Pol eta primer extension, TAMRA/BHQ fluorescence, 10 min; Potency, µM, hits mostly inhibitors; 64% of 2,600 active; AID 720502, 2013
* hit, by the source's call; ? = inconclusive; / = not tested or not shown; [ ] = dose if it differs, or a comment. Calls follow the shape of the dose curve; as a rule, active = well fitted curve in the direction sought with a large enough effect; inconclusive = small, poorly fitted or top-dose-only effect, or another doubt; inactive = no such curve, though single readings can be large; an effect the other way counts as inactive or inconclusive. Potency is read from the fitted curve at half-maximal effect.

SMILES	POLI inh	Pol eta inh-1	FEN1 inhibitor	WRN helicase inh	Pol kappa inh-1	Pol beta inh	Pol eta inh-2	others
NC(=O)c1c(NC(=O)C2c3ccccc3Oc3ccccc32)sc2c1CCCCC2	?	35.5µM*	2.4%	-12.0%[11.6 µM]	-28.3%	44.7µM*	?
O=C(O)c1cc([N+](=O)[O-])cc2c1C=Cc1ccccc1O2	?	28.2µM*	13.2%	-4.5%[11.6 µM]	?	56.2µM*	/	Pol kappa inh-2=?
Cc1nc2cncnc2n(C2CC2)c1=O	/	/	/	/	-2.0%[60.1 µM]	/	/
CCOC(=O)c1ccccc1NC(=O)c1ccc2c(SCC(=O)O)c3c(nc2c1)CCCC3	-11.1%	50.1µM*	-5.9%	-16.2%[11.6 µM]	-13.3%	2.1%	75.7*
CCOc1cc(CNc2ccc(O)cc2)ccc1OCc1ccc(Cl)cc1	7.94µM*	-23.3%	?	/	?	?	?
CCn1c2ccccc2c2cnc(N=CN(C)C)c(C#N)c21	11.1%	-24.6%	?	-16.8%[57.1 µM]	-13.5%	4.7%	/
O=C(CCl)N1N=C(c2ccco2)CC1c1ccco1 (stereo not drawn)	3.16µM*	10µM*	?	56.2µM*	22.4µM*	25.1µM*	60.1*
Cc1nc2ccc(S(=O)(=O)N(C)CC(=O)Nc3ccc(Br)c(C)c3)cc2s1	34.3%	/	-4.5%	/	-17.6%	3.9%	/
CC(=O)Nc1ccc(N2C(=O)c3cccc4c(O)ccc(c34)C2=O)cc1	?	31.6µM*	?	50.1µM*	?	?	?	Pol kappa inh-2=29.9*
Cc1cc(N)n(-c2ccc(Oc3ccccc3)c(S(=O)(=O)O)c2)n1	?	17.8µM*	7.1%	-35.7%	?	14.1µM*	/	Pol kappa inh-2=?
Nc1ccc(C(=O)O)cc1	35.4%	-12.8%	-1.4%	7.5%	13.6%	/	/
CCC(c1nnnn1Cc1ccccc1)N(Cc1ccccc1)Cc1cc2cc(C)ccc2[nH]c1=O (stereo not drawn)	20.2%	/	?	/	-17.3%	/	/
Cc1ccccc1OCC(=O)Nc1ccc2c(c1)OCO2	22.5%	-20.8%	-8.9%	-6.5%	-5.5%	20.2%	/
Cc1sc2ccccc2[n+]1C	6.4%	/	4.1%	/	-4.4%	/	/
O=C(CCC(=O)N1CC2CCCN2c2ccccc21)NCc1ccccc1F (stereo not drawn)	-0.2%	-13.0%	-1.1%	/	4.9%	-1.9%	/
CCOC(=O)c1nc(NCc2ccc(Cl)cc2)c2c(C)noc2n1	19.2%	-5.5%	-5.2%	/	-5.5%[60.1 µM]	7.5%	/
CCOc1ccccc1NC(=O)CSc1ncc2c(n1)-c1ccccc1N(CC)S2(=O)=O	6.5%	-24.5%	8.7%	/	-2.3%	10.7%	/
O=C(N/C=C/c1ccco1)OCc1ccccc1	?	?	7.2%	-4.3%[11.6 µM]	-43.1%	?	?
Cc1ccccc1CNC(=O)c1ccc(CS(=O)Cc2ccc(Cl)cc2)o1 (stereo not drawn)	20.6%	-8.2%	-1.2%	/	-13.5%	12.2%	/
Cc1ccccc1NS(=O)(=O)c1ccc2[nH]cc(C(=O)N3CCCC3)c(=O)c2c1	?	89.1µM*	4.2%	/	5.4%[60.1 µM]	?	?
N=C1/C(=C\c2ccc(SCc3ccco3)o2)C(=O)N=C2SC=NN12	?	14.1µM*	?	56.2µM*	50.1µM*	39.8µM*	53.6*
Cc1ccc(S(=O)(=O)N/N=C\c2ccc(C)o2)cc1	?	44.7µM*	-5.0%	-20.1%[11.6 µM]	?	39.8µM*	67.5*
COCCCNC(=O)c1c[nH]c2ccc(S(=O)(=O)N(C)c3ccccc3C)cc2c1=O	53.3%	-24.6%	11.1%	0.6%[57.1 µM]	-0.4%	1.1%	/
COc1ccc(/C=C/C(=O)NCC(=O)N=Nc2c(O)[nH]c3ccc([N+](=O)[O-])cc23)cc1	33.6%	35.5µM*	?	-10.6%[11.6 µM]	-5.9%	50.1µM*	/	Pol kappa inh-2=84.4*
Cc1ccc(Nc2c3c(nc4nncn24)CCC3)c(C)c1	23.9%	-6.2%	3.7%	/	-9.4%	3.5%	/
SMILES	POLI inh	Pol eta inh-1	FEN1 inhibitor	WRN helicase inh	Pol kappa inh-1	Pol beta inh	Pol eta inh-2	others
Cc1ccc2c(c1)c1nnc(SCC(=O)Nc3ccccc3C(F)(F)F)nc1n2CC(=O)O	30.9%	-7.8%	-2.0%	-21.3%	7.0%	2.5%	/
O=C1c2cc(O)cc(O)c2C(=O)c2c1cc(O)c([C@@H](CO)CCO)c2O	?	44.7µM*	?	-13.2%[11.6 µM]	79.4µM*	/	?
O=C(Cc1ccc([N+](=O)[O-])cc1)N/N=C/c1ccc([N+](=O)[O-])o1	?	3.3%	-22.0%	-9.0%	-33.6%	-12.6%	/
COc1cc2ccccc2cc1C(=O)NC(=S)Nc1cccc(C(=O)O)c1	?	44.7µM*	?	?	-19.3%	28.2µM*	?
O=C(Nc1ccc(S(=O)(=O)Nc2ncccn2)cc1)c1ccc2ncsc2c1	?	39.8µM*	?	-4.3%	-26.3%	?	75.7*
O=C(O)CCc1ccc(S(=O)(=O)Nc2cc(C(F)(F)F)ccc2N2CCCC2)cc1	25.1µM*	22.4µM*	-7.5%	?	?	/	60.1*	Pol kappa inh-2=?
Cc1ccc(C2=NN(C(=O)CSc3nc4ncc(Cl)cc4[nH]3)C(c3ccco3)C2)cc1 (stereo not drawn)	42.8%	-3.7%	-11.6%	-4.5%	-9.6%	?	/
CCCN1C(=O)c2ccccc2NC1c1ccc(OC)c(COc2ccc([N+](=O)[O-])c(C)c2)c1 (stereo not drawn)	-1.1%	/	-19.1%	/	-5.5%	/	/
CC(C)(C)OC(=O)N1CCCC1C(=O)NC1COC2CC(n3ccc(=O)[nH]c3=O)OC12 (stereo not drawn)	23.1%	/	-1.8%	/	16.8%	/	/

From PubChem
